# Data taken from PubChem BioAssay AID743445 (Broad Institute, 2014).
# Hit rate of the full screen: of about 310,000 compounds, about 1,700 (0.55%) were called active. The sample holds actives, similar compounds and a random draw of the others, so the mix is not that of the screen. A number with no mark means an inactive call. Rule as the data show it: active = inhibition above about 50%; inactive = the rest.
# Biological target: Histone-lysine N-methyltransferase NSD2 (Homo sapiens) (UniProt O96028)
# Assay: NSD2 histone methyltransferase inhibitors, primary screen, biochemical, AlphaScreen, single concentration, set 2 (AID 743445)
# Details: NSD2 peptide methylation, 120 min, at 12.5 µM, active compounds read high
# Chain of Histone-lysine N-methyltransferase NSD2 (Homo sapiens) (O96028 whole entry, looked up): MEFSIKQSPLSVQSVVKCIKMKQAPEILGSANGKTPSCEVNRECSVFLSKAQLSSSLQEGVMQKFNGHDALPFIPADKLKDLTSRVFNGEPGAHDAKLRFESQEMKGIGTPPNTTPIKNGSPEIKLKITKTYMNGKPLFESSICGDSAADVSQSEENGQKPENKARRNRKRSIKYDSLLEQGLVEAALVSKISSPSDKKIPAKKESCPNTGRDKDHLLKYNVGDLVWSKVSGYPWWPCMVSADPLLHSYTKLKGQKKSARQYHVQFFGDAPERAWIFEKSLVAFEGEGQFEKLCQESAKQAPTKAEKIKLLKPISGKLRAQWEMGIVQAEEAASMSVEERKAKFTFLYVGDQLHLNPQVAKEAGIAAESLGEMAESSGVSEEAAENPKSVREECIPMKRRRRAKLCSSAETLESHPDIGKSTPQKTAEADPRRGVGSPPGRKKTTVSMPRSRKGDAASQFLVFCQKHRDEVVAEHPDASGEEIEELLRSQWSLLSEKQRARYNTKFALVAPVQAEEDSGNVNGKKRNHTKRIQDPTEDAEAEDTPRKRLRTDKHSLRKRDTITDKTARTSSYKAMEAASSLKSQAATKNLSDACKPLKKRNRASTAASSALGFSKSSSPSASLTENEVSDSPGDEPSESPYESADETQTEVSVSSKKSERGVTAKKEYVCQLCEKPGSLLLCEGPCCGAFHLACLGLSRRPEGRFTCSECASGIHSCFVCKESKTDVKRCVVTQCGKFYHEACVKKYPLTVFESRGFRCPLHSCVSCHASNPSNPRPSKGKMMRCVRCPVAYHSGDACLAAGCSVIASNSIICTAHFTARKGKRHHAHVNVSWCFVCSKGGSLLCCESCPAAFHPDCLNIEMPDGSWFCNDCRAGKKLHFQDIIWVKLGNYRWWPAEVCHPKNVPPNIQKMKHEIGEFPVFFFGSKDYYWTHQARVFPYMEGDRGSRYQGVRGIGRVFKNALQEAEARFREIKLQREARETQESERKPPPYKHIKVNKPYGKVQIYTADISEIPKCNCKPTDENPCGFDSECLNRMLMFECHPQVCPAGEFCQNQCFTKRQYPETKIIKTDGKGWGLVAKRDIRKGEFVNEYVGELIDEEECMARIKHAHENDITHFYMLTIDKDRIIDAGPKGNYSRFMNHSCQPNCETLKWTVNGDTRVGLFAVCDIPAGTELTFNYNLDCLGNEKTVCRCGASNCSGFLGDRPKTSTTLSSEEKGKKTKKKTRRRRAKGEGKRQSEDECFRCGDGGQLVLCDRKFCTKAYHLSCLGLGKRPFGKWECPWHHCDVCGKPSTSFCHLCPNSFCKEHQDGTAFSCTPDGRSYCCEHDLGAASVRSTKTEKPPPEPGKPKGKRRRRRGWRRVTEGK
row,SMILES,inhibition
1,COC(=O)c1cc(S(=O)(=O)N2CCN(c3ccccc3C)CC2)cn1C,7.47%
2,O=C(OCC(=O)N1CCN(c2ccccc2)CC1)c1ccc([N+](=O)[O-])s1,1.02%
3,COc1cc(/C=C/C(=O)n2cnc3ccccc32)cc(OC)c1OC,0.939%
4,O=C(NCc1ccco1)C1(c2ccc(Cl)cc2)CCCC1,3.15%
5,Cc1ccc(Cn2cc(COC(=O)N(C)Cc3ccccc3)nn2)cc1,-1.9%
6,COc1cccc2cc(/C(C)=N/NC(=O)c3ccco3)oc12,-1.2%
7,Clc1ccc(C2=CSC3=Nc4cccc5cccc(c45)N23)cc1,125% (active)
8,N#Cc1ccc(CSc2nnc3ccccn23)cc1,-1.73%
9,COc1ccc(NC(=O)C2(C)Cc3c(-c4cccc(NC(C)=O)c4)ccnc3O2)cc1OC (stereo unspecified),1.97%
10,CCOc1ccc(-n2c(SCC(=O)Nc3cc(C)c(NC(=O)c4ccccc4)cc3OC)nnc2-c2cccc(Cl)c2)cc1,1.66%
11,CCOC(=O)C1(Cc2ccccc2)CCN(Cc2cn(C(C)=O)c3ccccc23)CC1,3.51%
12,O=C(CSc1nc2c(c(=O)[nH]1)CCCC2)N1CCCCC1,-1.56%
13,CCNC(=O)C1(C)CCN(C(=O)c2ccccc2)C1 (stereo unspecified),-2.2%
14,CCOC(=O)C1=C(C)NC2=C(C(=O)CC(C)(C)C2)C1c1ccc2c(c1)OCO2 (stereo unspecified),15.9%
15,CCN(CC)CCn1c2ccc(Cl)cc2c2nc(C)sc21,14.7%
16,Cn1ncc2c(Nc3cccc4ccccc34)ncnc21,58.9% (active)
17,CC(=O)N(C1=C(Cl)C(=O)c2ccccc2C1=O)c1ccc(C(=O)O)cc1,142% (active)
18,Cc1cc(C)cc(NC(=O)N2CCC(N(C)CCC(C)C)CC2)c1,6.38%
19,CCOC(=O)c1ccccc1OC(=O)Oc1ccccc1C(=O)OCC,-0.93%
20,O=C(Cc1cccs1)Nc1nnc(C2CC2)s1,3.72%
21,CC(NCc1ccco1)C(=O)N1CCCCC1 (stereo unspecified),0.508%
22,COC(=O)c1ccccc1-n1cc(COC(=O)NCCc2ccccc2)nn1,-1.58%
23,O=C(NS(=O)(=O)c1cccs1)[C@H]1O[C@@H](n2ccc(=O)[nH]c2=O)[C@H](O)[C@@H]1O,0.413%
24,Clc1ccc(-n2c(COc3ccccc3)nnc2SCc2nc3ccccc3[nH]2)cc1,1.86%
25,Cc1[nH][nH]c(=O)c1C(c1ccc(-c2ccc(Cl)cc2)o1)c1c(C)[nH][nH]c1=O,105% (active)
26,Cc1[nH][nH]c(=O)c1C(c1ccc2c(c1)OCO2)c1c(C)[nH][nH]c1=O,84.4% (active)
